Shown are actives, neighbours in structure and some others; about 10% of the full set was active somewhere.
JMJD2A Tudor – qHTS Assay for Inhibitors of JMJD2A-Tudor Domain | AlphaScreen JMJD2A-Tudor / H3K4me3 peptide binding | Potency, µM (highest dose often 114 µM), without a hit: at the top dose activity change, negative = inhibition, hits mostly inhibitors | 390,000 tested, 4.4% active | AID 504339, 2011; further: on the % scale 0 is the no-effect control and ±100 the full control effect; nearly all actives have a fitted effect of over 50% in size
BAZ2B inh – qHTS Assay for Inhibitors of BAZ2B; Bromodomain adjacent to zinc finger domain protein 2B (Homo sapiens), Q9UIF8; AlphaScreen BAZ2B-H3K14Ac peptide displacement; Potency, µM (titrated, usually from 114 µM), without a hit: at the top dose activity change, negative = inhibition, actives largely listed as inhibitors; 360,000 tested, 4.4% active; further: on the % scale 0 is the no-effect control and ±100 the full control effect; nearly all actives have a fitted effect of over 60% in size
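Compounds, titrated to a top concentration of 110 uM, were incubated 30 min at room temperature with preformed BAZ2B/acetyl-K14 H3 peptide complex (50 nM each). Proximity signal was measured by AlphaScreen after 20 min with beads.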
G9a inh – qHTS Assay for Inhibitors of Histone Lysine Methyltransferase G9a; Histone-lysine N-methyltransferase EHMT2 (Homo sapiens), Q96KQ7; G9a H3K9 monomethylation, AlphaScreen, 2 h; Potency, µM (doses to about 102 µM), for inactives: at the top dose activity, negative = inhibition, most hits filed as inhibitors; 350,000 tested, 8.8% active; AID 504332, 2011; further: on the % scale 0 is the no-effect control and ±100 the full control effect; nearly all actives have a fitted effect of over 75% in size
Target sequence (Q96KQ7 913-1193 limits assumed): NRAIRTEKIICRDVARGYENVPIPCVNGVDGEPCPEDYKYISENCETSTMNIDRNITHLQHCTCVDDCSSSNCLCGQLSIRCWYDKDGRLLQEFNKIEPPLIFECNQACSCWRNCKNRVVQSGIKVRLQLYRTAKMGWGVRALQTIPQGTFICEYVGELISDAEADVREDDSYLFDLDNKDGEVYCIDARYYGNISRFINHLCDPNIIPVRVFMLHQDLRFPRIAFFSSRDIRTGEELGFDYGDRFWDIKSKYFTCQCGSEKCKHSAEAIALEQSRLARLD
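Using a bead-based AlphaScreen, monomethylated H3K9 product from 2 h room-temperature reactions (G9a 20 nM, peptide 500 nM, SAM 20 uM) was detected with 0.5 ug/mL rabbit anti-H3K9me1 antibody.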
HP1b chromo inh – HTS for Inhibitors of HP1-beta Chromodomain Interactions with Methylated Histone Tails | AlphaScreen HP1-beta / biotin-H3K9me3 peptide binding | 390,000 tested, 0.56% active | Potency, µM (top dose mostly 114 µM), for the others: top-dose activity change, negative = inhibition, most hits filed as inhibitors; further: nearly all actives have a fitted effect of over 70% in size
Target sequence (P83916 whole entry, looked up): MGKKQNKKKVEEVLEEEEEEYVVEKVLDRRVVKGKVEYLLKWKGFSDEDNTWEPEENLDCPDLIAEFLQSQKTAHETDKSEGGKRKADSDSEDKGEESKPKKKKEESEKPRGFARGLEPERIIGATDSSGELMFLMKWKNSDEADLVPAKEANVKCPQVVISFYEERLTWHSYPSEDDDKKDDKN
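AlphaScreen: HP1-beta (50 nM) preformed 30 min with biotin-H3(1-18)K9me3 peptide (50 nM) in PBS pH 7.4, 0.01% Tween-20. Compound added for 30 min at RT, then streptavidin donor/nickel chelate acceptor beads (10 ug/mL) for 30 min.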
GLS inh – qHTS for Inhibitors of Glutaminase (GLS). Glutaminase kidney isoform, mitochondrial (Homo sapiens), O94925. 410,000 tested, 0.21% active. GLS enzymatic activity, qHTS titration. Potency, µM (series often up to 45.5 µM), without a hit: at the top dose activity change, negative = inhibition, most hits filed as inhibitors. AID 624170, 2012; further: on the % scale 0 is the no-effect control and ±100 the full control effect
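Compounds were pin-transferred onto hKGA, after which L-glutamine (1 mM solution) and a detection mix of glutamate oxidase, HRP and Amplex Red were added. Initial and 30 min RT fluorescence reads were collected.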
L3MBTL1 inh – qHTS Assay for the Inhibitors of L3MBTL1; 230,000 tested, 0.66% active; AlphaScreen L3MBTL1–H3K9me1 peptide binding; Lethal(3)malignant brain tumor-like protein 1 (Homo sapiens), Q9Y468; Potency, µM (doses to about 57.1 µM), for the others: at the top dose activity, negative = inhibition, actives largely listed as inhibitors; further: on the % scale 0 is the no-effect control and ±100 the full control effect; nearly all actives have a fitted effect of over 60% in size
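AlphaScreen assay: L3MBTL1 (50 nM final) was preincubated 30 min at room temperature with biotinylated H3(1-15)K9me1 peptide (75 nM final), then 30 min with library compounds; streptavidin donor and nickel chelate acceptor beads (10 ug/mL final) added, 30 min dark.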
Numbers without * were called inactive; ? = inconclusive; · = no result shown; [ ] = another dose, or the depositor's remark. The call rests on the fitted dose curve; in most records, active means well fitted curve in the direction sought with a large enough effect; inconclusive means small, poorly fitted or top-dose-only effect, or another doubt; inactive means no such curve, though single readings can be large; an effect the other way counts as inactive or inconclusive. Potency means the concentration at half of the fitted maximal effect.

SMILES	JMJD2A Tudor	BAZ2B inh	G9a inh	HP1b chromo inh	GLS inh	L3MBTL1 inh
COc1ccc(-n2c(CN3CCC(C)CC3)nc3ccc([N+](=O)[O-])cc3c2=O)c(OC)c1	-24%	?	?	12%	3%	·
NC(=S)N=Nc1c(O)[nH]c2ccc(F)cc12	?	-30%	27%[59 µM]	23%	-5%	-6%
Cc1cccc(-c2cc(C(=O)NCCCn3ccnc3)c3ccccc3n2)c1	·	?	-2%[59 µM]	·	·	-7%
COc1ccc(C(=O)Nc2ccc(-c3nc4ncccc4o3)cc2C)cc1Br	-5%	4%	13%[59 µM]	26%	11%	·
CCCC(=O)OCc1cnc(C)c2oc(=O)c(C(=O)Nc3ccc(F)cc3C)cc12	-17%	-1%	1%[59 µM]	5%	1%	·
Cc1ccc(NC(=S)NCCc2c[nH]c3ccccc23)c(C)c1	?	35µM*	?	-9%	11%	-27%
COc1ccc(-c2cc(C(=O)NNC(=S)NC(=O)c3c(-c4ccccc4)noc3C)[nH]n2)cc1	-16%	-20%	45µM*	22%	2%	-3%[11.4 µM]
O=C(Cc1ccccc1)c1nc2ccccc2s1	?	71µM*	?	?	16%	-16%
Clc1ccccc1-c1nn2c(-c3ccccn3)nnc2s1	?	79µM*	?	?	-3%	-1%
COCCNC(=O)c1cc2cc(Cl)cc(Cl)c2oc1=O	-6%	-3%	45µM*	?	-9%	5%
COc1ccc(N2CCN(S(=O)(=O)CCNC(=O)COc3ccccc3C)CC2)cc1	-33%	?	45µM*	8%	-15%	3%
COc1ccccc1/C=C/C=N/N1CCN(Cc2ccc(Cl)cc2)CC1	45µM*	32µM*	?	40µM*	13%	-27%
COc1ccc(NC(=O)C2CCCN(S(=O)(=O)c3ccc4[nH]c(=O)ccc4c3)C2)cc1 (stereo not given)	-7%	2%	13%	68%	0%	1%
O=C(COc1ccc(Cl)cc1)NCc1nnc(SCC(=O)Nc2ccc3c(c2)OCCO3)o1	79µM*	6%	19%[59 µM]	?	7%	7%
Cc1ccc(NC(=O)CN(C)S(=O)(=O)c2ccc3c(c2)n(C)c(=O)c(=O)n3C)cc1C	-15%	-2%	12%[59 µM]	14%	2%	·
CCn1c(SCc2nc3sc(C(=O)O)c(C)c3c(=O)[nH]2)nnc1-c1ccc(Cl)cc1	-3%	56µM*	?	42%	24%	-6%[11.4 µM]
O=C(NCCN1CCN(c2ccccc2)CC1)Nc1ccc(Cl)cc1	-14%	-3%	-1%	10%	-27%	·
COc1ccc(C2CC(c3cccs3)=NN2C(=S)Nc2ccccc2)cc1OC (stereo not given)	?	-31%	15%[59 µM]	-5%	5%	-8%
O=C(Nc1ccc(Br)cc1F)C1CCN(c2nc3ccccc3[nH]2)CC1	-21%	4%	7%[59 µM]	14%[57 µM]	4%	·
c1ccc(-c2nnc(SCc3nc4ccccc4[nH]3)n2Cc2ccco2)nc1	?	?	50µM*	14%	-4%	-4%
CCOC(=O)N1CCN(Cc2nc3cc(NC(=O)C(C)C)ccc3n2C(C)C)CC1	-19%	-3%	1%[59 µM]	34%	2%	·
CCCCNC(=O)CSc1nnc(C)c2c(C)n(-c3ccccc3)nc12	0%	-11%	-8%[59 µM]	53%	0%	·
Cc1ccc(NC(=O)CSc2nnc(-c3ccccn3)n2N)c(Br)c1	?	13µM*	1%	26%	-3%	25µM*
COc1ccc(C)cc1Nc1nc2c(S(=O)(=O)c3cccc(Cl)c3)nnn2c2ccsc12	-14%	-11%	-7%[59 µM]	37%	8%	·
CN(C)CC[C@@H](c1ccc(Cl)cc1)c1ccccn1	2%	·	21%[59 µM]	33%	-2%	·
SMILES	JMJD2A Tudor	BAZ2B inh	G9a inh	HP1b chromo inh	GLS inh	L3MBTL1 inh
CCOC(=O)N1CCN(C(=O)c2ccc(Cn3c(=S)[nH]c4cc5c(cc4c3=O)OCO5)cc2)CC1	?	10%	7.1µM*	11%	-15%	5%
O=C(c1ccco1)N1CCN(C(=O)c2cc(-c3ccccn3)nc3ccccc23)CC1	3%	·	?	33%	6%	-1%
Cc1ccc(-n2nc(C(=O)Nc3ccc(Br)cc3C)c(=O)n(C)c2=O)cc1	-5%	-1%	-1%[59 µM]	19%[57 µM]	-12%	·
CCCN(CCO)C1CCN(CCc2ccccc2)CC1	-1%	-28%	50µM*	21%	2%	·
O=C(CCCn1c(=S)[nH]c2ccccc2c1=O)N1CCOCC1	22µM*	?	-3%[59 µM]	1%	8%	6%
CSc1nc(N)c2ncn([C@@H]3O[C@H](COP(=O)(O)OP(=O)(O)O)[C@H](O)[C@H]3O)c2n1	·	·	20%[12.7 µM]	·	·	·
Cc1ccccc1C(=O)NNC(=O)C(C)N1C(=O)c2ccccc2C1=O (stereo not given)	-14%	11%	11µM*	20%	-3%	-11%
CCN(CC)S(=O)(=O)c1ccc(N2CCOCC2)c(NC(=O)c2ccccc2)c1	-8%	-4%	21%[59 µM]	24%	-6%	2%
O=S(=O)(c1cccc(Cl)c1)N1CCN(c2nc(-c3cccs3)nc3ccccc23)CC1	-7%	·	·	24%	·	·
Cc1ccc(/C=N/NS(=O)(=O)c2ccc([N+](=O)[O-])cc2)o1	-10%[57.1 µM]	-10%	13%[59 µM]	50%	25%	8%
Cc1ccc(C)c(N2C(=O)N(C)c3ccccc3S2(=O)=O)c1	0%	-1%	0%[59 µM]	40%	-4%	·
COc1cc(C2Nc3ccccc3C(=O)N2c2ccccc2OC)ccc1O (stereo not given)	-26%	?	-54%[2.33 µM]	7%	33%	·
O=C(NC(=S)NCCC1=CCCCC1)c1ccccc1Br	-6%	50µM*	·	20%	-13%	2%
CC(Sc1nnc(Nc2ccccc2)s1)C(=O)Nc1nc(-c2ccccc2)cs1 (stereo not given)	-13%	-22%	?	18%	3%	-15%[2.29 µM]
Cc1onc(-c2ccccc2Cl)c1C(=O)Nc1nnc(C(C)C)s1	-23%	6%	50µM*	23%	0%	5%
Cc1ccc(C)c(NC(=S)Nc2cccc3cnccc23)c1	-16%	-36%	22µM*	-2%	2%	-1%[11.4 µM]
CCOC(=O)C1=NNC2(CC(=O)N(c3cc(C)cc(C)c3)C2=O)C1 (stereo not given)	-10%	2%	-44%	10%	8%	·
CCOC(=O)C1Nc2ccc(OC(F)(F)F)cc2C2C=CCC12 (stereo not given)	25µM*	·	·	?	6%	·
COc1ccc(CCNCC(=O)Nc2ccc(C)c(Br)c2)cc1OC	50µM*	?	40µM*	?	-8%	0%
